Reference: PubChem BioAssay AID463173 (ICCB-Longwood Screening Facility, Harvard Medical School, 2010)
The campaign covered roughly 52,000 compounds. About 4,300 (8.3%) were called active. The entries come from a sample that favours actives as a whole. Values without a mark were called inactive. Rule as the data show it: active = survival mostly below about 52% (no sharp cut-off); inactive = mostly above about 56%.

Test system: DeltatarO mutant
Test: S. aureus survival, RN4220 and DeltatarO strains – OD600, teichoic acid synthesis inhibitors, primary screen (AID 463173)
Settings: S. aureus RN4220 wild type/DeltatarO growth, OD600, 18 h, hits give low values, screened at 18.75 µg/mL (by protocol)

SMILES	survival
CCOC(=O)c1cc(-c2ccccc2)n(CCC(=O)Nc2cc(C)cc(C)c2)c1C	99%
CCOc1cc(CNc2ccc(O)cc2)cc(Br)c1OCc1ccccc1	3% (active)
Cc1ccc2c(c1)sc1nc(=O)n(-c3ccc(Cl)c(Cl)c3)c(=O)n12	-6% (active)
O=C(Nc1ccc(F)cc1)c1csc2c1CCCCC2	63%
CCOc1ccc(C(=O)/C=C/c2cn(CC(O)CN3CCCCCC3)c3ccccc23)cc1 (stereo not drawn)	1% (active)
CCCCCn1c(-c2cccc(C)c2)nc2ccccc21	-2% (active)
CC(C)NC(=O)CSc1nc2ccccc2n1CC(=O)NC(C)C	96%
CCOC(=O)c1c(NC(=O)COc2ccc(C(C)(C)C)cc2)sc2c1CCCC2	75%
Cc1cc2n(n1)CCCN2C(=O)Nc1ccccc1C(F)(F)F	76%
COc1ccc(N2CCN(S(=O)(=O)CCNC(=O)c3ccc(OC(C)C)cc3)CC2)cc1	78%
CCN1CCCC1CNC(=O)Nc1c[nH]c2ccc(C)cc2c1=O (stereo not drawn)	102%
CN(C)c1ccc(CNC(=O)c2cccc(NC(=O)N3CCSc4ncccc43)c2)cc1	94%
COc1cc(C(CC(=O)Nc2ccc(Br)cn2)N2Cc3ccccc3C2=O)cc(OC)c1OC (stereo not drawn)	78%
O=C(Nc1nnc(S(=O)(=O)N2CCCCCC2)s1)c1ccccc1Cl	38% (active)
O=c1c2cn[nH]c2nc(SCc2c(F)cccc2F)n1-c1ccc(Cl)cc1	91%
Cc1ccc(-n2c(=O)[nH]c3cc(C(=O)NCc4ccccc4)ccc3c2=O)cc1	102%
CC1=C(C(=O)OCC2CCCCC2)C(c2ccc(Cl)cc2Cl)CC(=O)N1 (stereo not drawn)	82%
CCn1c2ccccc2c2nnc(SCCN3CCCCC3)nc21	82%
Cc1cc(Br)ccc1NC(=O)CCS(=O)(=O)c1cccc2nonc12	83%
CCOC(=O)c1c(NC(=O)CSc2cn(CCNC(=O)c3ccccc3OC)c3ccccc23)sc2c1CCC2	141%
CCOc1cc(S(=O)(=O)N(C)C2CCCCC2)c(OCC)cc1-n1cnnn1	99%
CN(C(=O)c1ccccc1)C1CCS(=O)(=O)C1 (stereo not drawn)	90%
CC(C)CCOc1ccc(Cn2c(=O)oc3ccccc32)cc1	127%
CCCC1=Nc2cc(C(=O)N3CCC(C)CC3)ccc2Sc2ccc(C)cc21	97%
COc1cc(Cl)c(C)cc1NC(=O)c1cn(C2CCCC2)c(=O)c2c1c1ccccc1n2C	109%
O=C(Nc1cccc(-c2nc3ccccc3[nH]2)c1)c1c(F)cccc1F	37% (active)
Cc1ccc(Cl)cc1NC(=O)COC(=O)CC(C)(C)CC1=NS(=O)(=O)c2ccccc2N1	84%

SMILES	survival
Cc1ccccc1NC(=O)Nc1cccs1	94%
Cc1c(Cl)cccc1NC(=O)CCS(=O)(=O)c1cccc2nsnc12	78%
COc1ccc(Br)cc1CNC(=O)CN1C(=O)CCCc2ccccc21	80%
CC(=O)Nc1ccc2nc3c(=O)[nH]c(=O)[nH]c3nc2c1	72%
COc1ccccc1-c1nc(SCC(=O)c2ccccc2)n[nH]1	53% (active)
COC(=O)CN1C(=O)CSc2ccc(S(=O)(=O)Nc3ccc(F)c(Cl)c3)cc21	83%
COc1ccc(-c2nc(CSCC(=O)N3CCN(c4cccc(C)c4C)CC3)c(C)o2)cc1OC	49%
CCCOC(=O)c1cccc(Nc2nc(C(=O)OCC)nc3ccccc23)c1	20% (active)
CCc1c(C)nc2cc(-c3cc(OC)cc(OC)c3)nn2c1NCCO	95%
CC(C)CN(CC(C)C)c1nc(-c2ccc(Cl)cc2)nc2ccccc12	-1% (active)
Cc1c(NC(=O)c2cc(-c3ccc(F)cc3)on2)c(=O)n(-c2ccccc2)n1C	72%
COc1ccc(OC)c(NC(=O)Cn2c(=O)n(Cc3nc(C)no3)c(=O)c3ccccc32)c1	90%
CCOc1cc(C(=O)Nc2cccc3cccnc23)cc(OCC)c1OCC	10% (active)
CC(C)CCNC(=O)c1ccc2c(c1)nc1n2CCCCC1	86%
CCOC(=O)c1ccc(NC(=O)c2cc(=O)c3ccc(C)c(C)c3o2)cc1	45% (active)
O=C(O)C1C2C=CC(C2)C1C(=O)NCc1cccs1 (stereo not drawn)	83%
COc1ccc(C2NCCS2)cc1 (stereo not drawn)	65%
Cc1ccc(-c2cc3c(n2-c2ccc(F)cc2)CC(C)(C)CC3=O)cc1	98%
CCc1nnc2c(Nc3cccc(C(C)=O)c3)nc3ccccc3n12	92%
O=C(Nc1ccc(F)cc1)Nc1ccc2snnc2c1	19% (active)
CCOc1ccc(C2c3c(oc4ccc(C)cc4c3=O)C(=O)N2c2nc(C)c(C)s2)cc1OC (stereo not drawn)	170%
CCOC(=O)c1ccc(-n2c(C)nc3c(cnn3-c3ccc(Cl)cc3)c2=O)cc1	67%
CC(C)CCNC(=O)c1c2c(nc3ccccc13)C(=O)N(C1CCCCC1)C2	101%
COC(=O)c1ccc(Cl)cc1NC(=O)N1CCCn2nc(C)cc21	94%
COc1ccccc1N(CC(=O)Nc1ccccc1C(F)(F)F)S(=O)(=O)c1ccc(C)cc1	64%
CCCOC(=O)C1=C(C)OC23OC(N)=C(C#N)C12C(=O)c1ccccc13 (stereo not drawn)	80%
